eIF4H inh = inhibitors of RNA binding by human eIF4H; Q15056; eIF4H fluorescence polarization binding assay; inhibition, % at 35 µM; 290,000 compounds, 0.94% hits; AID 2012;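 further: calls also rest on retests at 20 µM and on dose response follow-up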
MLLE-PAM2 inh = inhibitors of microRNA-mediated deadenylation, human PABP1 MLLE binding; AID 588489; inhibition, % at 20 µM; GST-MLLE / FITC-PAM2 fluorescence polarization; 360,000 compounds, 0.36% hits; in the data active means inhibition above about 35%, passing the limit was not always enough;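 further: plate controls were DMSO wells with GST-MLLE for no effect and wells lacking GST-MLLE protein for full effect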
PERK inhibitor = blocks human PERK kinase; inhibition, % at 5.6 µM; CHO PERK-DD fusion, SEAP luminescence translation reporter; Q9NZJ5; 220,000 compounds, 0.17% hits;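 active means inhibition above the mean inhibition of all tested compounds plus 3 SD, set separately per screening campaign, cut at about 2.9% in these data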;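 further: PERK kinase domain activated by AP20187 dimerizer at 100 nM; 0% = DMSO with dimerizer and 100% = rapamycin at 8.4 µM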
eIF4E-4G inh = inhibitors of eIF4E and eIF4G interaction in translation initiation; P63073+Q04637; TR-FRET eIF4E-eIF4GI(517-606) binding, 2 h; inhibition, % at 21.7 µM; 220,000 compounds, 0.37% hits; AID 782;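 active means inhibition above about 30%, limit read from the data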;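 further: 0% = full FRET control wells and 100% = background wells lacking eIF4GI fragment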
PABP polyA inh = PABP-poly(A) binding inhibition; PABP-poly(A) RNA binding, fluorescence polarization; P11940; 290,000 compounds, 1% hits; inhibition, % at 35 µM;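 further: calls also rest on retests at 20 µM and on dose response follow-up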
M18AAP inhibitor = blocks P. falciparum M18 aspartyl aminopeptidase; inhibition, % at 7.35 µM; recombinant PfM18AAP, H-Glu-NHMec fluorogenic cleavage; 290,000 compounds, 1.2% hits;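 active means inhibition above the campaign mean inhibition over all tested compounds plus 3 SD, cut at about 28% in these data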;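 further: 0% = plate median of test compound wells and 100% = 2 mM ZnCl2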
* marks the source's active call; other numbers are inactive results; i = inactive; ? = inconclusive; . = not tested or not shown; + = active, no number. Compounds with a hit are over-represented: about 2.4% of the library has one in this group of screens. Unless noted, how the calls were made is not given here.

SMILES | eIF4H inh | MLLE-PAM2 inh | PERK inhibitor | eIF4E-4G inh | PABP polyA inh | M18AAP inhibitor
COc1cc(C(CC(=O)N2CCCC2)c2c(OC)cc(OC)c3c(-c4ccccc4)cc(=O)oc23)cc(OC)c1OC (stereo unspecified) | 78* | -3 | . | 4 | 53* | .
Cc1cccc(/C=N/NC(=O)c2c(-c3ccccc3)noc2C)c1O | 6 | 0 | . | . | 0 | 29*
S=c1[nH]nc(-c2ccccc2Br)n1Cc1ccccc1 | -20 | 6 | . | . | 14 | 31*
CCNc1nc2[nH]c(=O)c3c(c2s1)OC(N)=C(C#N)C3c1ccc(C)cc1 (stereo unspecified) | ? | -8 | 1 | -7 | 80* | 2
CC1(C)CC(=O)C=C(NCc2ccc(Cl)c(Cl)c2)C1 | -4 | 3 | 0 | 0 | -1 | -1
CC12CCCCN1CCCc1c2[nH]c2ccccc12 (stereo unspecified) | ? | 40* | 0 | -3 | ? | 5
Cc1ccc(C2C(C#N)=C(N)SC(N)=C2C#N)c(C)c1 | ? | i | 0 | -8 | ? | -2
CCOc1cc(C2Nc3ccccc3NC3=C2C(=O)CC(C)(C)C3)ccc1OC(C)=O (stereo unspecified) | -2 | 2 | . | . | 0 | 7
CCOC(=O)c1c(N)sc(N)c1C(=O)OCC | 0 | 18 | 1 | 3 | 34 | 13
CCCn1cnnc1CNC(=O)C1CCC(=O)N(CCCc2ccccc2)C1 (stereo unspecified) | -3 | 3 | . | . | 0 | -5
O=C(NCc1ccncc1)c1cccc(S(=O)(=O)NCc2ccccc2)c1 | 13 | 5 | . | . | 62* | -1
CN(CCCNC(=O)C1CCC(=O)N1Cc1ccccc1Cl)c1ccccc1 (stereo unspecified) | 0 | -3 | 0 | 3 | -9 | 0
COc1cc(O)c(C=NN2C(=O)CSC2=S)c(OC)c1 | . | 6 | . | . | . | .
COc1ccc(C(=S)Nc2ccc(C)cc2)cc1 | 2 | 40* | 1 | 7 | 3 | 16
O=C(NN=Cc1ccc(F)cc1)c1ccccc1NS(=O)(=O)c1cccs1 | . | 3 | . | . | . | .
O=C(CN1CC(=O)Oc2ccccc21)OCC(=O)c1cccc(Br)c1 | 20 | -9 | -1 | 3 | 6 | 10
CC(C)(C)c1ccc(OCCC(=O)Nc2cccc(S(=O)(=O)NC3=NCCCCC3)c2)cc1 | . | 6 | . | . | . | .
CN(C)C(=O)c1ccc(NC(=O)COc2ccc([N+](=O)[O-])cc2)cc1 | -8 | -8 | 1 | 6 | -7 | 5
O=C(CSc1nc(Cc2ccccc2)nc2ccccc12)Nc1ccc2c(c1)OCCO2 | 5 | 38* | -1 | 9 | -1 | 4
CC(C)Oc1ccc(CCC(=O)NNC(=O)CCC(=O)O)cc1 | 3 | 3 | 3.1* | 8 | 11 | -5
CC1(C)Cc2c(sc3nc(NCCN4CCOCC4)n4ncnc4c23)CO1 | -9 | -9 | -1 | 61* | 1 | 0
O=C(NCC1CCCO1)c1cc(-c2ccco2)nc2ccccc12 (stereo unspecified) | 82* | 13 | -1 | 12 | 24* | -17
CCN(CC)S(=O)(=O)c1ccc(N2CCCC2)c(NC(=O)CSCc2c(C)noc2C)c1 | . | 18 | . | . | . | .
Cc1c(S(=O)(=O)c2ccccn2)c(N)n(Cc2cccc(Cl)c2)c1C | 62 | -54 | 0 | 73* | 10 | -12
COc1ccc(C(=O)CSc2nnc(-c3ccco3)c(-c3ccco3)n2)cc1 | 85 | 35 | 0 | 20 | 75* | 19
SMILES | eIF4H inh | MLLE-PAM2 inh | PERK inhibitor | eIF4E-4G inh | PABP polyA inh | M18AAP inhibitor
CCCCc1c(C)nc2c(OC)cccc2c1SCC(=O)O | -2 | -10 | 4.2* | 2 | 4 | 20
Cc1ccc(C(=O)NC2CC2)cc1S(=O)(=O)N1CCOCC1 | . | 4 | . | . | . | .
COc1ccc(OC)c(C2=C/C(=C/c3ccccn3)C(=O)O2)c1 | 91* | -41 | 1 | -3 | 2 | 4
Cc1cc(=O)n(-c2ccc(C(=O)O)cc2)[nH]1 | 65* | 8 | 1 | -2 | + | 7
CCc1ccc(-c2cnc3nc[nH]c(=O)c3n2)cc1 | . | 0 | . | . | . | .
O=[N+]([O-])c1ccccc1C1Nc2cccc3cccc(c23)N1 | 53 | 22 | 1 | 3 | 18 | -9
CCOc1ccccc1C1CC(c2ccc(Br)cc2)Nc2nc(N)nn21 (stereo unspecified) | -5 | -1 | -1 | 3 | -4 | -6
C=CCOc1ccc(CNc2ccc3[nH]c(=O)[nH]c3c2)cc1OC | 104* | -6 | 0 | 11 | 9.0* | -23
COc1ccc(CN2CC[C@H]3C=CCc4cccc(c43)C2)cc1 | . | 6 | . | . | . | .
CC(=O)c1ccc(NC(=O)CC2Nc3cccc4cccc(c34)NC2=O)cc1 (stereo unspecified) | ? | 6 | 0 | 2 | ? | 29*
O=C(Cc1cccs1)N/N=C/C=C\c1ccco1 | 103* | -6 | 0 | 0 | 0.5* | -7
Cc1[nH]nc2c1C(c1ccco1)C(C#N)=C(N)O2 (stereo unspecified) | 7 | 13 | 1 | 1 | 29 | 14
COC(=O)c1ccc(Oc2nc(NC(C)C)nc(NC(C)C)n2)cc1 | 0 | -2 | -1 | 97* | -2 | -1
Cc1ccccc1NC(=O)CSc1[nH]c(=O)cc(C)c1C#N | 22* | -43 | 1 | 4 | 52* | 27
O=C(O)C1CSC(c2coc3ccccc3c2=O)N1 (stereo unspecified) | 11 | 24 | 0 | 18 | -20 | 29*
CCOC(=O)C1CCN(C(=O)NS(=O)(=O)c2ccc(C)cc2)CC1 | 3.0* | 3 | 0 | -2 | 55* | -3
O=[N+]([O-])c1cccc(-c2n[nH]c(=S)n2Cc2ccccc2)c1 | -14 | -28 | 1 | 4 | -6 | 29*
O=C(O)c1ccccc1NCc1ccncc1 | -7 | 13 | 0 | -3 | -9 | 9
COc1ccc(NC(=O)CN(C)C(=O)c2ccc3ccccc3n2)cc1 | . | -4 | . | . | . | .
Cn1c(=O)c2c(nc(SCC(=O)N3CCc4ccccc43)n2Cc2ccc(F)cc2)n(C)c1=O | . | . | 0 | . | . | -4
O=C1NC(=S)S/C1=C\c1ccc(SCc2ccccc2)o1 | 80* | -30 | 0 | 19 | 3.2* | 4
Nn1c(SCC(=O)Nc2ccccc2Br)nnc1-c1ccco1 | -15 | 2 | . | . | 35 | -6

Screens from PubChem BioAssay.
